Hit rate of the full screen: of about 320,000 compounds, about 22,000 (6.9%) were called active. About 27% were inconclusive and are not listed. The call rests on the fitted dose curve; in most records, active means well fitted inhibition curve with a large enough effect; inconclusive means small, poorly fitted or top-dose-only effect, or another doubt; inactive means no such curve, though single readings can be large or run the other way. What follows is part of a selection rich in actives, with near analogues and random picks from the rest. Entries that show only a call come without a potency.
Test: Primary qHTS for delayed death inhibitors of the malarial parasite plastid, 96 hour incubation
Conditions: P. falciparum luciferase reporter growth; series mostly up to 28.7 µM
Summary of the method: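 Luminescence readout: decreased luciferase signal marks inhibited growth of reporter-expressing P. falciparum in infected red cells (2% hematocrit, 0.05% parasitemia final), exposed to compound two generations (96 h, 37 C, 5% CO2).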
Potency means the concentration at half of the fitted maximal effect.

**Q.** For `COc1cc(OC)c(-n2cc(-c3ccc(Cl)cc3)[nH]c2=O)cc1Cl`, which Potency is on record?
**A.** Its Potency is “inactive”.

**Q.** With `O=C1/C(=C/c2ccc(F)cc2)SC(=S)N1CCCC(=O)N1CCCCC1CCO` (configuration not stated) as the compound, how does the Potency read?
**A.** Its Potency is 6.57 µM (active).

**Q.** With `S=C(Nc1cccc(Cl)c1)Nc1ccc2c(c1)OCCO2` as the compound, how does the Potency read?
**A.** The Potency was “inactive”.

**Q.** For `CCCN(CCC)S(=O)(=O)c1ccc(C(=O)NNC(=O)c2cc(OC)c(OC)c(OC)c2)cc1`, which Potency is on record?
**A.** Its Potency is “inactive”.

**Q.** For `CCC1=Nc2cc(C(=O)NCCCN3CCOCC3)ccc2Sc2ccc(Br)cc21`, which Potency is on record?
**A.** Its Potency is “inactive”.

**Q.** With `O=C(C(=O)N1CCc2ccccc2C1)N1CCc2ccccc2C1` as the compound, how does the Potency read?
**A.** The Potency was “inactive”.

**Q.** Which Potency does the source give for `O=S(=O)(/C=C/c1ccccc1)N1CCNCC1` here?
**A.** The Potency was “inactive”.

**Q.** For `Cc1ccc(C(=O)NCC(=O)O)cc1S(=O)(=O)N1CCCCC1`, which Potency is on record?
**A.** Its Potency is “inactive”.

**Q.** For `Cn1c(SCC(=O)Nc2ccc(N3CCOCC3)cc2)nnc1C(F)(F)F`, which Potency is on record?
**A.** The Potency was “inactive”.

**Q.** For `NC(=O)CSc1nnc(NC(=O)c2ccc(Br)o2)s1`, which Potency is on record?
**A.** The Potency was “inactive”.

**Q.** For `Cc1n[nH]c(=O)c2c(NC(=O)CSc3cc(Cl)ccc3Cl)oc(C)c12`, which Potency is on record?
**A.** The Potency was “inactive”.

**Q.** With `CC(=O)Nc1ccc(S(=O)(=O)Nc2ccc(N3CCOCC3)c(F)c2)cc1` as the compound, how does the Potency read?
**A.** Its Potency is “inactive”.

**Q.** For `Cc1sc2ncn(CC(=O)NCCCC(=O)N(C)Cc3ccccc3)c(=O)c2c1C`, which Potency is on record?
**A.** The Potency was “inactive”.

**Q.** With `Cc1cnc(C(=O)OCc2c(C)cc(C(C)(C)C)cc2C)cn1` as the compound, how does the Potency read?
**A.** The Potency was “inactive”.

**Q.** With `COc1ccccc1NC(=O)CCC(=O)N1CC(C)Oc2ccc(C)cc21` (configuration not stated) as the compound, how does the Potency read?
**A.** Its Potency is “inactive”.

**Q.** With `COc1ccc2nc(N3CCN(C(=O)c4ccc([N+](=O)[O-])o4)CC3)sc2c1` as the compound, how does the Potency read?
**A.** The Potency was 0.738 µM (active).

**Q.** With `C=CCN(C(=O)Nc1ccc2c(c1)nc(C)n2C)c1ccccc1` as the compound, how does the Potency read?
**A.** Its Potency is “inactive”.

**Q.** Which Potency does the source give for `Cc1cc(C)cc(OCC(=O)OCC(=O)NC2CCCC2)c1` here?
**A.** Its Potency is “inactive”.

**Q.** For `O=[N+]([O-])c1ccc(N2CCN(c3ccc(F)cc3)CC2)cn1`, which Potency is on record?
**A.** The Potency was “inactive”.

**Q.** Which Potency does the source give for `NS(=O)(=O)c1ccccc1NC(=O)c1c(O)c2ccccc2[nH]c1=O` here?
**A.** Its Potency is “inactive”.

**Q.** For `O=C(Nc1cccc(Cl)c1N1CCOCC1)c1cccnc1`, which Potency is on record?
**A.** Its Potency is 9.28 µM (active).

**Q.** With `Cc1ccc(C(CC(=O)O)NC(=O)c2ccc(S(=O)(=O)N3CCCC3)cc2)cc1` (configuration not stated) as the compound, how does the Potency read?
**A.** The Potency was “inactive”.

**Q.** With `CC(=O)COc1ccc2c(-c3ccccc3)cc(=O)oc2c1` as the compound, how does the Potency read?
**A.** The Potency was “inactive”.

**Q.** Which Potency does the source give for `CCn1cc(C(=O)N2CCN(Cc3ccc4c(c3)OCO4)CC2)c2cc(OC)c(OC)cc2c1=O` here?
**A.** The Potency was “inactive”.

**Q.** Which Potency does the source give for `CCOC(=O)c1c(-c2ccc(C)cc2C)csc1NC(=O)CSc1nnnn1C` here?
**A.** Its Potency is “inactive”.

**Q.** With `CCOCCCNC(=O)C(NC(=O)CNC(=O)c1ccccc1)c1ccc(OC)cc1` (configuration not stated) as the compound, how does the Potency read?
**A.** Its Potency is “inactive”.

**Q.** For `Cc1noc(C)c1C(=O)NCCc1ccc(S(N)(=O)=O)cc1`, which Potency is on record?
**A.** Its Potency is “inactive”.

**Q.** For `CCn1cnc2scc(-c3ccc(C)c(C)c3)c2c1=O`, which Potency is on record?
**A.** The Potency was “inactive”.

**Q.** Which Potency does the source give for `O=[N+]([O-])c1ccc(N=Cc2c(O)ccc3ccccc23)cc1` here?
**A.** The Potency was “inactive”.

**Q.** For `COc1ccc(CNC(=O)c2ccc3oc(C(C)C)nc3c2)cc1`, which Potency is on record?
**A.** Its Potency is “inactive”.

**Q.** For `c1ccc(CCC2=NCCn3cccc32)cc1`, which Potency is on record?
**A.** Its Potency is 14.7 µM (active).

**Q.** For `CCOC(=O)c1sc(NC(=O)COc2ncnc3ccccc23)c(C(=O)OCC)c1C`, which Potency is on record?
**A.** Its Potency is “inactive”.

**Q.** Which Potency does the source give for `CS(=O)(=O)Nc1ccccc1N=C(c1ccccc1)c1ccccc1` here?
**A.** Its Potency is “inactive”.

**Q.** Which Potency does the source give for `O=[N+]([O-])c1ccccc1/C=C/CN1CCCC(CO)C1` (configuration not stated) here?
**A.** Its Potency is “inactive”.

**Q.** Which Potency does the source give for `CCOC(=O)C1CCN(S(=O)(=O)c2c(C)noc2C)CC1` here?
**A.** The Potency was “inactive”.

**Q.** For `CC(=O)c1ccc(S(=O)(=O)NC2CC(=O)N(c3ccc4c(c3)OCCO4)C2)cc1` (configuration not stated), which Potency is on record?
**A.** The Potency was “inactive”.

**Q.** For `Cc1cccc(Nc2nc3c(S(=O)(=O)c4ccccc4)nnn3c3ccccc23)c1C`, which Potency is on record?
**A.** The Potency was 0.465 µM (active).

**Q.** For `Cc1ccc(CNS(=O)(=O)CCNC(=O)c2ccccc2)cc1`, which Potency is on record?
**A.** Its Potency is “inactive”.

**Q.** With `CCOc1ccc(S(=O)(=O)N2CCCCC2)cc1NC(=O)CN1CCCC1c1cccs1` (configuration not stated) as the compound, how does the Potency read?
**A.** Its Potency is 4.65 µM (active).

**Q.** Which Potency does the source give for `COc1ccc(CCNS(=O)(=O)c2cn(C)nc2C)cc1` here?
**A.** Its Potency is “inactive”.

**Q.** For `CC(Oc1ccc(Br)cc1)C(=O)NC1CCCCCC1` (configuration not stated), which Potency is on record?
**A.** The Potency was “inactive”.

**Q.** Which Potency does the source give for `CCOc1ccc(C(CCc2ccccc2)NC(=O)c2ccc(OC)c(OC)c2)cc1OCC` (configuration not stated) here?
**A.** The Potency was 0.233 µM (active).

**Q.** For `Cc1cc(OCC(=O)Nc2c(C)n(C)n(-c3ccccc3)c2=O)ccc1[N+](=O)[O-]`, which Potency is on record?
**A.** The Potency was “inactive”.

**Q.** Which Potency does the source give for `CCOc1ccc2[nH]c(=O)c(CN(CCCO)S(=O)(=O)c3ccc(F)cc3)cc2c1` here?
**A.** The Potency was “inactive”.

**Q.** With `O=C(COC(=O)c1cnccn1)Nc1ccc(Cl)cc1C(F)(F)F` as the compound, how does the Potency read?
**A.** The Potency was “inactive”.

**Q.** With `O=C(COC(=O)CNC(=O)C1CCCCC1)NCc1ccccc1` as the compound, how does the Potency read?
**A.** Its Potency is “inactive”.

**Q.** For `O=C(NCc1cccnc1)Nc1cccc(NC(=O)NCc2cccnc2)c1F`, which Potency is on record?
**A.** Its Potency is “inactive”.

**Q.** Which Potency does the source give for `Cc1nc2sc(C(=O)c3ccccc3)c(N)c2c2c1CCCC2` here?
**A.** Its Potency is “inactive”.

**Q.** For `COCCNC(=O)c1ccc(N2CCC3(CC2)OCCO3)c([N+](=O)[O-])c1`, which Potency is on record?
**A.** Its Potency is 14.7 µM (active).

**Q.** For `Cc1ccc(N(C(=O)c2snc(C(N)=O)c2N)C(C(=O)NCC2CCCO2)c2c[nH]c3ccccc23)cc1` (configuration not stated), which Potency is on record?
**A.** The Potency was “inactive”.

**Q.** Which Potency does the source give for `Cc1ccccc1NC(=O)Cc1nc(COC(=O)c2ccc(C(F)(F)F)cc2)cs1` here?
**A.** The Potency was “inactive”.

**Q.** For `CC(=O)Nc1cccc(OCC(=O)/C=C2\N(C)c3ccccc3C2(C)C)c1`, which Potency is on record?
**A.** The Potency was 0.828 µM (active).

**Q.** For `CC(=O)Nc1ccc(-c2csc(NC(=O)Nc3ccccc3)n2)cc1`, which Potency is on record?
**A.** The Potency was “inactive”.

**Q.** For `O=C(Nc1ccccc1)c1ccc(NC(=O)c2cccs2)cc1`, which Potency is on record?
**A.** Its Potency is “inactive”.

**Q.** For `O=C(NCCc1c[nH]c2ccccc12)c1cc2ccccc2oc1=O`, which Potency is on record?
**A.** Its Potency is “inactive”.

**Q.** For `O=C(Nc1cc2c3c(c1)CC(=O)N3CCC2)c1ccccc1F`, which Potency is on record?
**A.** The Potency was “inactive”.

**Q.** With `O=C(NCCC1CCCCN1S(=O)(=O)c1ccc(F)cc1)C(=O)NC1CC1` (configuration not stated) as the compound, how does the Potency read?
**A.** Its Potency is “inactive”.

**Q.** For `O=C(Cc1ccc(S(=O)(=O)N2CCOCC2)s1)N1CCN(c2ccc(C(F)(F)F)cc2[N+](=O)[O-])CC1`, which Potency is on record?
**A.** The Potency was 11.7 µM (active).

**Q.** For `C=CCn1c(SCC(=O)NCCCO)nc2sc3c(c2c1=O)CCC3`, which Potency is on record?
**A.** Its Potency is “inactive”.

**Q.** Which Potency does the source give for `COc1ccc(S(=O)(=O)N2CCOC2CNC(=O)C(=O)NCc2ccncc2)cc1OC` (configuration not stated) here?
**A.** Its Potency is “inactive”.

**Q.** For `COc1ccc(/C=C2\SC(=S)N(CCC(=O)Nc3cccc(C(=O)O)c3)C2=O)cc1OC`, which Potency is on record?
**A.** The Potency was “inactive”.

**Q.** For `O=C(Nc1ccc(-n2cccn2)cc1)C1CCN(Cc2ccsc2)CC1`, which Potency is on record?
**A.** The Potency was “inactive”.

**Q.** For `Cc1cccc([C@H](C)c2cnc[nH]2)c1C`, which Potency is on record?
**A.** Its Potency is 4.26 µM (active).

**Q.** With `CCCNC(=O)N1CCC(c2ccc3c(c2)OCO3)CC1` as the compound, how does the Potency read?
**A.** The Potency was “inactive”.

**Q.** With `Cc1noc(C)c1COc1ccc(C(=O)NCCOc2ccccc2)cc1` as the compound, how does the Potency read?
**A.** The Potency was “inactive”.

**Q.** For `COc1ccc(NC(=O)C(CC(C)C)NC(=O)C2CCC(C)CC2)cc1` (configuration not stated), which Potency is on record?
**A.** The Potency was “inactive”.

**Q.** With `CS(=O)(=O)c1ccccc1C(=O)Nc1ccc2sccc2c1` as the compound, how does the Potency read?
**A.** The Potency was “inactive”.

Source: PubChem BioAssay AID504834 (National Center for Advancing Translational Sciences (NCATS), 2011)
